# Measured values: the supplement of paper PMC10646978
# ± gives the standard deviation.
# What was measured:
# Conditions in all cases: modulator concentration 10 µM
# [1] = test system: RAW-Dual (murine macrophage reporter line); assay: NF-kB reporter (SEAP) activity fold change vs agonist alone; higher = enhanced NF-kB activity
# Procedure, shortened: (§1)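 Compound reached 10 μM final in each well by pin transfer, onto RAW-Dual murine macrophage reporter cells seeded at 50 000 per well in 384-well plates. After 1 hour at 37 °C, the cells were stimulated overnight with a PRR agonist. SEAP in the supernatant was read with QUANTI-Blue at 620 nm absorbance for NF-κB, and Lucia luciferase was read with QUANTI-Luc luminescence for IRF. Each signal was turned into fold change against the mean agonist-only control on the same plate, and two replicate plates were averaged with propagated errors.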
# [2] = test system: RAW-Dual (murine macrophage reporter line); assay: IRF reporter (Lucia luciferase) activity fold change vs agonist alone; higher = enhanced IRF activity
# Procedure, shortened: as §1
# [3] = test system: RAW-Dual (murine macrophage reporter line); assay: viability score (confluency relative to resting cells, overnight) (fraction); higher = more viable, active = viable (0.7 or more)
# Procedure, shortened: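 RAW-Dual macrophages in 384-well plates were incubated overnight with compound, final concentration 10 μM. Confluency images from IncuCyte were processed in IncuCyte software into two masks covering all imaged wells. The viability score is each well's confluency relative to resting cells, and a compound met the cutoff when both masks exceeded 70% of resting cells.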
# [4] = agonist: CpG ODN 1826 0.5 ug/mL
structure (smiles),measurement,setting,value
COC(=O)c1c(NC(=O)C2CCCCC2)sc2c1CC(C)(C)NC2(C)C,NF-kB reporter,[1]; [4],1.12 ± 0.095
same,NF-kB reporter,[1]; agonist: LPS 0.1 ug/mL,1.24 ± 0.1
same,NF-kB reporter,[1]; agonist: MPLA […],1.47 ± 0.16
same,IRF reporter,[2]; agonist: 3'3'-cGAMP 10 ug/mL,0.764 ± 0.08
same,IRF reporter,[2]; agonist: LPS 0.1 ug/mL,1.06 ± 0.1
same,IRF reporter,[2]; agonist: MPLA […],1.82 ± 0.38
same,viability score,[3],0.419 (inactive)
COc1ccc(-c2coc3cc(O)ccc3c2=O)cc1,NF-kB reporter,[1]; [4],0.956 ± 0.29
same,NF-kB reporter,[1]; agonist: LPS 0.1 ug/mL,1.1 ± 0.1
same,NF-kB reporter,[1]; agonist: MPLA […],0.992 ± 0.13
same,IRF reporter,[2]; agonist: 3'3'-cGAMP 10 ug/mL,0.904 ± 0.034
same,IRF reporter,[2]; agonist: LPS 0.1 ug/mL,1.06 ± 0.1
same,IRF reporter,[2]; agonist: MPLA […],1.05 ± 0.17
same,viability score,[3],1.01 (active)
CCC(C)NS(=O)(=O)c1ccc([N+](=O)[O-])cc1 (centres undefined),NF-kB reporter,[1]; [4],1.13 ± 0.11
same,NF-kB reporter,[1]; agonist: LPS 0.1 ug/mL,1.05 ± 0.075
same,NF-kB reporter,[1]; agonist: MPLA […],0.977 ± 0.034
same,IRF reporter,[2]; agonist: 3'3'-cGAMP 10 ug/mL,0.883 ± 0.05
same,IRF reporter,[2]; agonist: LPS 0.1 ug/mL,1.13 ± 0.1
same,IRF reporter,[2]; agonist: MPLA […],1.18 ± 0.14
same,viability score,[3],0.998 (active)
O=S(=O)(Oc1cccc2ccccc12)c1ccc(F)cc1,NF-kB reporter,[1]; [4],0.832 ± 0.1
same,NF-kB reporter,[1]; agonist: LPS 0.1 ug/mL,0.926 ± 0.096
same,NF-kB reporter,[1]; agonist: MPLA […],1.12 ± 0.1
same,IRF reporter,[2]; agonist: 3'3'-cGAMP 10 ug/mL,0.789 ± 0.036
same,IRF reporter,[2]; agonist: LPS 0.1 ug/mL,1.06 ± 0.064
same,IRF reporter,[2]; agonist: MPLA […],1.12 ± 0.096
same,viability score,[3],0.999 (active)
CN(C)c1nc(CNC(=O)c2cnn(-c3ccccc3)n2)nc(N2CCCC2)n1,NF-kB reporter,[1]; [4],1.01 ± 0.052
same,NF-kB reporter,[1]; agonist: LPS 0.1 ug/mL,1.1 ± 0.086
same,NF-kB reporter,[1]; agonist: MPLA […],1.02 ± 0.11
same,IRF reporter,[2]; agonist: 3'3'-cGAMP 10 ug/mL,1.05 ± 0.054
same,IRF reporter,[2]; agonist: LPS 0.1 ug/mL,1.26 ± 0.08
same,IRF reporter,[2]; agonist: MPLA […],1.13 ± 0.31
same,viability score,[3],1.02 (active)
Nc1ccn([C@@H]2O[C@H](CO)[C@@H](O)[C@@H]2O)c(=O)n1,NF-kB reporter,[1]; [4],1.36 ± 0.27
same,NF-kB reporter,[1]; agonist: LPS 0.1 ug/mL,1.38 ± 0.13
same,NF-kB reporter,[1]; agonist: MPLA […],1.38 ± 0.19
same,IRF reporter,[2]; agonist: 3'3'-cGAMP 10 ug/mL,0.687 ± 0.025
same,IRF reporter,[2]; agonist: LPS 0.1 ug/mL,1.08 ± 0.16
same,IRF reporter,[2]; agonist: MPLA […],1.14 ± 0.12
same,viability score,[3],0.35 (inactive)
COc1ccc(Br)c(C(=O)N2CCCC2CS(=O)(=O)c2ccccc2)c1 (centres undefined),NF-kB reporter,[1]; [4],0.982 ± 0.12
same,NF-kB reporter,[1]; agonist: LPS 0.1 ug/mL,1.08 ± 0.085
same,NF-kB reporter,[1]; agonist: MPLA […],0.957 ± 0.075
same,IRF reporter,[2]; agonist: 3'3'-cGAMP 10 ug/mL,0.988 ± 0.051
same,IRF reporter,[2]; agonist: LPS 0.1 ug/mL,0.984 ± 0.098
same,IRF reporter,[2]; agonist: MPLA […],0.876 ± 0.11
same,viability score,[3],1 (active)
N#CC(=Cc1cn(Cc2ccccc2Cl)c2ccccc12)c1nn(CCO)c(N)c1C#N,NF-kB reporter,[1]; [4],0.919 ± 0.077
same,NF-kB reporter,[1]; agonist: LPS 0.1 ug/mL,0.959 ± 0.053
same,NF-kB reporter,[1]; agonist: MPLA […],0.91 ± 0.058
same,IRF reporter,[2]; agonist: 3'3'-cGAMP 10 ug/mL,0.909 ± 0.063
same,IRF reporter,[2]; agonist: LPS 0.1 ug/mL,1.18 ± 0.17
same,IRF reporter,[2]; agonist: MPLA […],0.936 ± 0.058
same,viability score,[3],1.02 (active)
O=c1[nH]cnc2scc(-c3ccc(Br)cc3)c12,NF-kB reporter,[1]; [4],0.924 ± 0.067
same,NF-kB reporter,[1]; agonist: LPS 0.1 ug/mL,1.08 ± 0.073
same,NF-kB reporter,[1]; agonist: MPLA […],1.03 ± 0.061
same,IRF reporter,[2]; agonist: 3'3'-cGAMP 10 ug/mL,1.14 ± 0.042
same,IRF reporter,[2]; agonist: LPS 0.1 ug/mL,1.65 ± 0.13
same,IRF reporter,[2]; agonist: MPLA […],1.29 ± 0.16
same,viability score,[3],0.975 (active)
O=C(c1ccccc1)C1OC1(CBr)c1ccccc1 (centres undefined),NF-kB reporter,[1]; [4],1.06 ± 0.06
same,NF-kB reporter,[1]; agonist: LPS 0.1 ug/mL,0.76 ± 0.052
same,NF-kB reporter,[1]; agonist: MPLA […],0.663 ± 0.039
same,IRF reporter,[2]; agonist: 3'3'-cGAMP 10 ug/mL,0.0937 ± 0.0033
same,IRF reporter,[2]; agonist: LPS 0.1 ug/mL,0.69 ± 0.072
same,IRF reporter,[2]; agonist: MPLA […],0.913 ± 0.17
same,viability score,[3],0.833 (active)
CC(C)CNC(=O)C(=O)Nc1ccc(C(C)C)cc1,NF-kB reporter,[1]; [4],1.03 ± 0.12
same,NF-kB reporter,[1]; agonist: LPS 0.1 ug/mL,0.931 ± 0.11
same,NF-kB reporter,[1]; agonist: MPLA […],1.01 ± 0.038
same,IRF reporter,[2]; agonist: 3'3'-cGAMP 10 ug/mL,0.989 ± 0.15
same,IRF reporter,[2]; agonist: LPS 0.1 ug/mL,0.959 ± 0.052
same,IRF reporter,[2]; agonist: MPLA […],0.958 ± 0.093
same,viability score,[3],1 (active)
CCC(=O)c1c(O)cc(O)cc1O,NF-kB reporter,[1]; [4],1.03 ± 0.083
same,NF-kB reporter,[1]; agonist: LPS 0.1 ug/mL,1.1 ± 0.055
same,NF-kB reporter,[1]; agonist: MPLA […],1.04 ± 0.055
same,IRF reporter,[2]; agonist: 3'3'-cGAMP 10 ug/mL,0.922 ± 0.056
same,IRF reporter,[2]; agonist: LPS 0.1 ug/mL,0.946 ± 0.081
same,IRF reporter,[2]; agonist: MPLA […],0.84 ± 0.071
same,viability score,[3],0.999 (active)
